According to PubChem BioAssay (NCATS):
Values joined by “and” are separate entries in the source; they are usually repeats but may differ in a detail not shown here. Equal values may be shown once. Inconclusive results are not listed. Active and inactive are the calls of the source. The call rests on the fitted dose curve; in most records, active means well fitted curve in the direction sought with a large enough effect; inconclusive means small, poorly fitted or top-dose-only effect, or another doubt; inactive means no such curve, though single readings can be large; an effect the other way counts as inactive or inconclusive.

Tests used:
TAB165 = assay: qHTS profiling for inhibitors of Plasmodium falciparum proliferation (AID 504749); further: nearly all actives have a fitted effect of over 60% in size; further: potency means the concentration at half of the fitted maximal effect; conditions: P. falciparum in erythrocytes, SYBR Green DNA, 72 h; series mostly up to 28.7 µM
In short: (§1)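 SYBR Green fluorescence (ex 485 nm, em 535 nm) reports parasite DNA after 72 h compound exposure of infected red cells at 0.3% parasitemia, 2.5% hematocrit; signal normalized to 0.29 uM artemisinin and vehicle wells.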

CRL-7250 [1] = assay: Cytotoxic Profiling of Annotated Libraries Using Quantitative High-Throughput Screening (AID 1296008); conditions: Five cell lines viability, CellTiter-Glo ATP luminescence, 48-72 h; max response: hits give low values; further: nearly all actives have a fitted effect of over 60% in size; further: potency means the concentration at half of the fitted maximal effect; on max response: on the % scale 0 is the no-effect control and ±100 the full control effect
In short: (§2)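 Cells exposed to compounds for 48 or 72 hr at 37 degrees Celsius. Viability read as ATP-coupled luminescence with CellTiter-Glo after 10 min at room temperature.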

HEK293 = assay: as above; conditions: Five cell lines viability, CellTiter-Glo ATP luminescence, 48-72 h; max response: hits give low values
In short: as §2

HaCat [2] = assay: as above; conditions: Five cell lines viability, CellTiter-Glo ATP luminescence, 48-72 h; max response: hits give low values
In short: as §2

KB-3-1 = assay: as above; conditions: Five cell lines viability, CellTiter-Glo ATP luminescence, 48-72 h; max response: hits give low values
In short: as §2

NIH3T3 = assay: as above; conditions: Five cell lines viability, CellTiter-Glo ATP luminescence, 48-72 h; max response: hits give low values
In short: as §2

HACAT [3] = assay: qHTS assay to identify novel small-molecules to repurpose for Merkel cell carcinoma treatment (AID 1296009); conditions: MCC and control cell lines, CellTiter-Glo viability, 72 h; at 44.8 µM (top of the series) unless noted; further: nearly all actives have a fitted effect of over 60% in size; further: potency means the concentration at half of the fitted maximal effect
In short: (§3)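 CellTiter-Glo luminescence after 72 hr compound exposure at 37 degree celsius gave cell viability. Libraries NPC and MIPE were run as 8- and 11-point dose responses; RLUs normalized to DMSO (negative) and no-cell (cytotoxicity) controls.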

MCC-13 = assay: as above; conditions: MCC and control cell lines, CellTiter-Glo viability, 72 h; series mostly up to 46 µM
In short: as §3

MCC-26 = assay: as above; conditions: MCC and control cell lines, CellTiter-Glo viability, 72 h; series mostly up to 46 µM
In short: as §3

MKL-1 = assay: as above; conditions: MCC and control cell lines, CellTiter-Glo viability, 72 h; series mostly up to 46 µM
In short: as §3

WaGa = assay: as above; conditions: MCC and control cell lines, CellTiter-Glo viability, 72 h; series mostly up to 46 µM
In short: as §3

C33A = assay: Primary qHTS to identify gynecologic anti-cancer compounds using libraries of approved drugs and bioactive compounds (AID 1345084); conditions: Gynecologic cancer cell panel viability, ATPlite luminescence, 48 h; series mostly up to 57.5 µM; further: on the % scale 0 is the no-effect control and ±100 the full control effect; nearly all actives have a fitted effect of over 55% in size
In short: (§4)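 Cytotoxicity screen measuring ATP content by luciferase luminescence. Each compound is applied at five concentrations for 48 h at 37 C with 5% CO2.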

CAOV3 = assay: as above; conditions: Gynecologic cancer cell panel viability, ATPlite luminescence, 48 h; series mostly up to 57.5 µM
In short: as §4

CASKI = assay: as above; conditions: Gynecologic cancer cell panel viability, ATPlite luminescence, 48 h; series mostly up to 57.5 µM
In short: as §4

W2 = assay: qHTS profiling for inhibitors of Plasmodium falciparum proliferation (AID 504749); further: nearly all actives have a fitted effect of over 60% in size; further: potency means the concentration at half of the fitted maximal effect; conditions: P. falciparum in erythrocytes, SYBR Green DNA, 72 h; series mostly up to 28.7 µM
In short: as §1

MKL-2 = assay: qHTS assay to identify novel small-molecules to repurpose for Merkel cell carcinoma treatment (AID 1296009); conditions: MCC and control cell lines, CellTiter-Glo viability, 72 h; series mostly up to 46 µM; further: nearly all actives have a fitted effect of over 60% in size; further: potency means the concentration at half of the fitted maximal effect
In short: as §3

UISO = assay: as above; conditions: MCC and control cell lines, CellTiter-Glo viability, 72 h; series mostly up to 46 µM
In short: as §3

CRL-7250 [4] = assay: as above; conditions: MCC and control cell lines, CellTiter-Glo viability, 72 h; series mostly up to 44.8 µM
In short: as §3

HEK293T = assay: as above; conditions: MCC and control cell lines, CellTiter-Glo viability, 72 h; at 44.8 µM (top of the series)
In short: as §3

N#CC(C#N)=Cc1ccc(O)c(O)c1
active: Potency (MKL-1) 7.5 µM | Potency (WaGa) 13.3 µM
inactive: Potency (TAB165) | max response (CRL-7250 [1]) -16.4% | max response (HEK293) -18.8% | outcome (HaCat [2]) | max response (KB-3-1) 1.48% | max response (NIH3T3) -19.5% | outcome (HACAT [3]) | Potency (MCC-13) | Potency (MCC-26) | Potency (C33A) | Potency (CAOV3) | Potency (CASKI)

CCC(=O)C(CC(C)N(C)C)(c1ccccc1)c1ccccc1 (stereo not given)
active: Potency (HEK293) 30.9 µM
inactive: max response (CRL-7250 [1]) -4.65% | outcome (HaCat [2]) | max response (KB-3-1) -25% | max response (NIH3T3) -1.89% | outcome (HACAT [3]) inactive [at 92 µM] | Potency (MCC-13) | Potency (MCC-26) | Potency (C33A)

Nc1ccncc1
inactive: Potency (TAB165) | Potency (W2) | max response (CRL-7250 [1]) 4.16% | max response (HEK293) -0.798% | outcome (HaCat [2]) | max response (KB-3-1) 14.9% | max response (NIH3T3) 2.18% | outcome (HACAT [3]) | Potency (MCC-13) | Potency (MCC-26) | Potency (MKL-1) | Potency (MKL-2) | Potency (UISO) | Potency (WaGa) | Potency (C33A) | Potency (CAOV3) | Potency (CASKI)

CN1CCN(C(=O)O[C@H]2c3nccnc3C(=O)N2c2ccc(Cl)cn2)CC1
inactive: Potency (TAB165) | Potency (W2) | outcome (CRL-7250 [1]) | max response (HEK293) 3.04% | outcome (HEK293) | max response (HaCat [2]) -17.1% | outcome (HaCat [2]) | max response (KB-3-1) 4.48% | max response (NIH3T3) -1.04% and -0.741% | outcome (CRL-7250 [4]) | outcome (HACAT [3]) | outcome (HEK293T) | Potency (MCC-13) | Potency (MCC-26) | Potency (MKL-1) | Potency (MKL-2) | Potency (UISO) | Potency (WaGa) | Potency (C33A) | Potency (CAOV3) | Potency (CASKI)

c1ccc2c(c1)Nc1ccccc1S2
active: Potency (W2) 3.38 µM
inactive: outcome (CRL-7250 [1]) | max response (HEK293) -4.55% | max response (HaCat [2]) -0.234% | outcome (HaCat [2]) | max response (KB-3-1) 3% and -4.89% | max response (NIH3T3) -3.03% and 0.216% | outcome (CRL-7250 [4]) | outcome (HACAT [3]) | Potency (MCC-13) | Potency (MCC-26) | Potency (MKL-1) | Potency (MKL-2) | Potency (UISO) | Potency (WaGa) | Potency (C33A) | Potency (CAOV3) | Potency (CASKI)

Cc1cccc(C)c1NC(=O)CN1CCCC1=O
inactive: max response (CRL-7250 [1]) 0.285% and 2.07% | max response (HEK293) 2.15% | outcome (HEK293) | max response (HaCat [2]) 3.48% and 0.767% | max response (KB-3-1) -16.8% and -6.89% | max response (NIH3T3) 1.47% and -1.95% | outcome (HEK293T) | Potency (MCC-13) | Potency (MCC-26) | Potency (MKL-1) | Potency (MKL-2) | Potency (UISO) | Potency (WaGa) | Potency (C33A) | Potency (CAOV3) | Potency (CASKI)
